Entries with a potency or affinity are not part of this list. Results filed as inconclusive are left out. Activity calls are given as the source filed them.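 Rule for the calls: active = compounds lowering the FRET ratio whose fitted half-maximal concentration is at most twice their top tested dose; inconclusive = flat partial drop between 30 and 70 percent, or bad fit; inactive = the rest.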
What follows are compounds tested against Voltage-dependent L-type calcium channel subunit alpha-1D (Homo sapiens) (UniProt Q01668) (assay: disruptors of CaV1.3 IQ/ICDI domain association – cell-based, HEK293, YFP-IQ/CFP-ICDI FRET, cherry-picks, dose response (AID 1053205)). Details: HEK293 YFP-IQ/CFP-ICDI FRET ratio, 10 min; series mostly up to 35 µM.
Sequence of Voltage-dependent L-type calcium channel subunit alpha-1D (Homo sapiens) (Q01668 whole entry, looked up, the tested form may be a part): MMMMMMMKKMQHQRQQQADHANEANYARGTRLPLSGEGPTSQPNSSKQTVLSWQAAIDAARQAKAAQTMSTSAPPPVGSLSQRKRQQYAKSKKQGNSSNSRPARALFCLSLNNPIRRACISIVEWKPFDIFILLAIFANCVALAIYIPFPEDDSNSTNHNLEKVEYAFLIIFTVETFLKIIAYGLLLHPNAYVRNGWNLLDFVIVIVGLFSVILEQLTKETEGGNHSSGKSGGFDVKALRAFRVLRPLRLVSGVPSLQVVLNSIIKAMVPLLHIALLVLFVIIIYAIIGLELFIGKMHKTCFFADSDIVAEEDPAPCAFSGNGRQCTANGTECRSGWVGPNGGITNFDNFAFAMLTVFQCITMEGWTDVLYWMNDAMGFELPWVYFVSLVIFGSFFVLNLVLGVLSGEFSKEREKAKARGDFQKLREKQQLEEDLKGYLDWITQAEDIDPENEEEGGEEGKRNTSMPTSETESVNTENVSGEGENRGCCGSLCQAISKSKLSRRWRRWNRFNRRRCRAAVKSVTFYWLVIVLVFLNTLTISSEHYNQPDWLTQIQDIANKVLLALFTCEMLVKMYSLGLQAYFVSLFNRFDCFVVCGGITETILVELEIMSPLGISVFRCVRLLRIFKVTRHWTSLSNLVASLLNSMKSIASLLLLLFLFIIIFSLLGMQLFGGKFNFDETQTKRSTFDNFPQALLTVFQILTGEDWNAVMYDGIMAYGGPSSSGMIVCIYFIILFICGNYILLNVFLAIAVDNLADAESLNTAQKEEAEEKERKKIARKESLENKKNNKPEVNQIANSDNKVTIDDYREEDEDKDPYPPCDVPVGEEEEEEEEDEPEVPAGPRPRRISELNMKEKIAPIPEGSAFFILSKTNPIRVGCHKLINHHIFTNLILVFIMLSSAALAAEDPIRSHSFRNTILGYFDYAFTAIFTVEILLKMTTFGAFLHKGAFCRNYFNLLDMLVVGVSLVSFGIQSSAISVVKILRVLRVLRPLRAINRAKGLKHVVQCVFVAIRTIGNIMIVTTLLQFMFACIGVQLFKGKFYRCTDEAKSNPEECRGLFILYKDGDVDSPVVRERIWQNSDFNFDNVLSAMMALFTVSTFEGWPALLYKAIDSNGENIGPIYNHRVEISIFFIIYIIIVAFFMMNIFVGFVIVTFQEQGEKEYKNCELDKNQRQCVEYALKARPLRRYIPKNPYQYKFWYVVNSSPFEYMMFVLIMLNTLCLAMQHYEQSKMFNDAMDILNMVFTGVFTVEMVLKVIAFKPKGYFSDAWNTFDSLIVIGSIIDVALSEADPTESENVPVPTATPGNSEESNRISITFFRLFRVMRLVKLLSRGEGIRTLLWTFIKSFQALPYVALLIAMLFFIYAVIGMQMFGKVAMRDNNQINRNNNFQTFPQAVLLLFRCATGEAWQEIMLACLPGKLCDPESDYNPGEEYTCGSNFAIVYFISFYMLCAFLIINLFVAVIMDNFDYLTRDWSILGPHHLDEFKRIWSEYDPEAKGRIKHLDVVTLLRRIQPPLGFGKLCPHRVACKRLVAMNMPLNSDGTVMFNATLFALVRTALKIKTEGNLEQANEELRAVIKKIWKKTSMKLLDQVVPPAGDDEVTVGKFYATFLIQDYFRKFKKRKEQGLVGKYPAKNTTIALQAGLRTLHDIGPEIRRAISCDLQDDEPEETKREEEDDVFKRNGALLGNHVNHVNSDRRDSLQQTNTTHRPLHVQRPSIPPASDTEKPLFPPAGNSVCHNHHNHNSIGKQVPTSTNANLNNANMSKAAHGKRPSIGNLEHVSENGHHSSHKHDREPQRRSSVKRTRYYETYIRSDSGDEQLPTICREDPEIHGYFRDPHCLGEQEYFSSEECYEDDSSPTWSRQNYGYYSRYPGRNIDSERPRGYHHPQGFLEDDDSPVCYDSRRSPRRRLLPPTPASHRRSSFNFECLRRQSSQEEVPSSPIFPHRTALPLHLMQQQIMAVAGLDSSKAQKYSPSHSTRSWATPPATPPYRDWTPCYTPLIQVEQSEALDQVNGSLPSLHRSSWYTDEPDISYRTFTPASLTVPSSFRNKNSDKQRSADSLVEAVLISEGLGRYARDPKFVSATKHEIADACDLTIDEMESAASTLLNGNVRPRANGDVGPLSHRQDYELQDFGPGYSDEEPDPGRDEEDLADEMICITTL

outcome, inactive:
CCN(CC)Cc1c(O)c(Cl)cc2c(C)cc(=O)oc12, COc1ccccc1C1C2=C(CC(C)(C)CC2=O)N(CC(=O)O)C2=C1C(=O)CC(C)(C)C2, CCOC(=O)C(NC(=O)c1ccccc1)(OCC1(CC)COC1)C(F)(F)F (stereo unspecified), CCC(=O)NCCCNc1nc2c(C)cccc2cc1C#N, Clc1ccccc1C1=CC(c2ccco2)n2ncnc2N1 (stereo unspecified), O=c1[nH]c(=O)c2nc(-c3ccc(Cl)cc3)cnc2[nH]1, CCOC(=O)c1cc(-c2ccccc2)sc1NC(=O)CSc1nnc(N)s1, Cc1cccc2sc(NNC(=O)c3ccc(S(=O)(=O)N4CCCC(C)C4)cc3)nc12 (stereo unspecified), CCc1cccc(C)c1NC(=S)NCc1ccc2c(c1)cc(C)n2C, Cc1c(Nc2c3ccccc3nc3ccccc23)c(=O)n(-c2ccccc2)n1C, O=C(NNc1c2ccccc2nc2ccccc12)c1ccc(O)cc1, COc1ccc(Br)c(Cn2c(C)c(C(=O)NCc3ccc4c(c3)OCCO4)sc2=O)c1, COc1ccc(CCNC(=O)CSc2cn(Cc3cccc(C)c3)c3ccccc23)cc1OC, CC1CCCCC1NC(=O)CN1C(=O)c2cccc(N)c2C1=O (stereo unspecified), COc1ccc(C2CC(c3ccccc3)=NN2c2ccc(C(N)=O)cc2)cc1 (stereo unspecified), Cc1cc2c(C)cc(=O)oc2c2c1NCCC2, CN(C)/C=C/C(=O)c1c(F)cccc1F, COCCNC(=S)N/N=C/c1ccc(-c2ccc([N+](=O)[O-])cc2)o1, CCc1cccc(OC2OC(CO)C(O)C(O)C2NC(C)=O)c1 (stereo unspecified), COc1ccc(C[C@H]2CN3C(=NC[C@@H]3Cc3ccccc3)N2CCNC(=O)CCC2CCCCC2)cc1, O=C(Nc1ccc2c(c1)OCCO2)c1ccc(NC(=O)C2CCCO2)cc1 (stereo unspecified), CCCn1c(=N)c(S(=O)(=O)c2ccccc2)cc2c(=O)n3ccccc3nc21, S=C(NCC1CCCO1)N1CCN(Cc2ccccc2Cl)CC1 (stereo unspecified), Fc1ccc(-c2nc3ccccn3c2NCc2ccc3c(c2)OCO3)cc1, O=C(CCc1c[nH]c2ccccc12)OCC(=O)c1ccccc1, CCOc1ccc(NC(=O)CN(C)C(=O)CCCNC(=O)c2ccc(Cl)cc2)cc1OCC, CCCOc1ccc(C(=O)NNC(=S)NC(=O)c2ccco2)cc1, O=c1[nH]c(Nc2ccccc2Cl)cc2ccccc12, CC(=O)c1cc2ccc(O)cc2oc1=O, O=C(NCc1cc(C(F)(F)F)ccc1Cl)c1cccc2c1C(=O)c1ccc(Cl)cc1S2(=O)=O, Cc1ccc(S(=O)(=O)Nc2ccc(Nc3ccccc3)cc2)cc1, CC1=C(C(=O)N2CCN(c3cc(C)ccc3C)CC2)C2(CCCCC2)OC1=O, Cc1ccc(-n2c(C)cc(/C=N/NC(=O)Cn3c4ccccc4c(=O)c4ccccc43)c2C)cc1, CCN(c1ccccc1)S(=O)(=O)c1ccc(OC)c(NC(=O)CN(C)C)c1, Nc1nc(-c2cc(O)ccc2[N+](=O)[O-])cc(-c2ccccc2)c1[N+](=O)[O-], COc1ccccc1C(=O)c1cc2ccc(O)cc2oc1=O
